Assay outcomes from PubChem BioAssay.
HPGD block = inhibitors of human 15-hydroxyprostaglandin dehydrogenase (HPGD). P15428. AID 894. Potency, µM, for the others: at the highest dose activity change, negative = inhibition, hits mostly inhibitors. hit rate 4.3% among 150,000. purified HPGD, NADH fluorescence kinetic, PGE2 substrate; active = well fitted inhibition curve with a large enough effect, not every such curve was filed as active; inconclusive = small, poorly fitted or top-dose-only effect, or another doubt; inactive = no such curve, though single readings can be large or run the other way; also: potency is read from the fitted curve at half-maximal effect
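NADH formation kinetics: reaction with 30 uM PGE2 and 1 mM NAD+ (final), 20 nM enzyme, Tris-HCl pH 8 with Tween 20, after 15 min compound preincubation at room temperature. Fluorescence change, last versus first of five reads.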
ALDH1A1 inh = blocks purified human ALDH1A1 activity; P00352; Purified ALDH1A1, NADH fluorescence, propionaldehyde substrate; Potency, µM (series often up to 75.3 µM), without a hit: at the highest dose activity, negative = inhibition, actives largely listed as inhibitors; hit rate 7.3% among 220,000; AID 1030; active = well fitted inhibition curve with a large enough effect, not every such curve was filed as active; inconclusive = small, poorly fitted or top-dose-only effect, or another doubt; inactive = no such curve, though single readings can be large or run the other way;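 also: potency is read from the fitted curve at half-maximal effect; plate controls were no enzyme wells and a reference inhibitor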
Target sequence (P00352 whole entry, looked up): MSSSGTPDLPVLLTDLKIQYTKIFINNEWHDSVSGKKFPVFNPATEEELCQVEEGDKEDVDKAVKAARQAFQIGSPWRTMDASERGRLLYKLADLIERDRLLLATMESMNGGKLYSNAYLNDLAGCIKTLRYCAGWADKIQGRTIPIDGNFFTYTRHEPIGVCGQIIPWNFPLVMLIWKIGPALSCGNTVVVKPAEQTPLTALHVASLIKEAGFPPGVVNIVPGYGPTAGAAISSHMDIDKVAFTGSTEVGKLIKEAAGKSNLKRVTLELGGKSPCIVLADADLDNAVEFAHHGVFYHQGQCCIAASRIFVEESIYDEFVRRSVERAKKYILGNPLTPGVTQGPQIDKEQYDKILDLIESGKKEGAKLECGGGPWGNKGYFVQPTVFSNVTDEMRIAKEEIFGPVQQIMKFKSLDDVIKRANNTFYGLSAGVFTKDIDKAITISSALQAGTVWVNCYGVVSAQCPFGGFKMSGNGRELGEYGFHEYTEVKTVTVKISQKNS
IMPase cell inh = IMPase inhibition in cells; P97697; 120,000 tested, under 10 active; CHO-M1 cells, IP1 accumulation, HTRF TR-FRET ratio; inhibition (IP1 accumulation), % at 46.1 µM; active = well fitted curve in the direction sought with a large enough effect in the signal ratio, not every such curve was filed as active; inconclusive = small, poorly fitted or top-dose-only effect, or a change in a side signal; inactive = no such curve, though single readings can be large or run the other way; the % refers to the signal ratio;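 also: cells stimulated with carbachol in lithium chloride buffer; plate controls were DMSO basal wells for no effect and reference inhibitor wells for full effect; higher means more IMPase inhibition seen as more IP1 and lower FRET ratio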
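CHO-M1, 2000 cells/well, cultured 16–30 h; cpd up to 46 uM; carbachol (50 uM solution, stimulation buffer w/ 50 mM LiCl, pH 7.4), 30 min 37C; IP-One TR-FRET, 10 min RT; Ex 320/Em 665, 620; Hill-fit AC50.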
NPSR antag = neuropeptide S receptor (human) antagonism, cAMP. Q6W5P4. CHO-NPSR cells, cAMP TR-FRET, antagonist mode. Potency, µM (doses to about 38.3 µM), for the others: at the top dose activity change, negative = inhibition, usual class: inhibitors. hit rate 1% among 220,000. AID 1461; also: potency is read from the fitted curve at half-maximal effect; nearly all actives have a fitted effect of over 50% in size
PNC inhibitor = inhibitors of perinucleolar compartment assembly; hit rate 3.1% among 140,000; PC3M PTB-GFP, PNC prevalence imaging, 16 h; active compounds read low; AID 2417; activity change (PNC), negative = inhibition, % at 10 µM;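 active = readout at or below -70, meaning at least 70% loss of cells showing the perinucleolar compartment, a nuclear body marking cancer cells; inconclusive = readout between -30 and a set limit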;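 also: plate controls were DMSO wells for no effect and camptothecin positive control wells for full effect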
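Read-out is percentage of cells bearing a perinucleolar compartment, from automated 20x imaging of fixed, Hoechst-stained PC3M PTB-GFP cells. Cells were seeded 4 h, then exposed 16 h to compound (23 nl of library stock) in duplicate plates.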
IMPase Li cell = IMPase inhibition in cells with lithium potentiation | CHO-M1 cells, IP1 TR-FRET (IP-One), carbachol + lithium | Potency, µM (series often up to 59.4 µM), without a hit: at the top dose activity, negative = IMPase inhibition, most hits filed as inhibitors | hit rate 0.35% among 210,000;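 also: IP1 builds up when IMPase is blocked and the TR-FRET signal falls; potency is read from the fitted curve at half-maximal effect; plate controls were basal vehicle for no effect and high inhibitor control for full effect; nearly all actives have a fitted effect of over 50% in size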
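Steps: plate 2000 CHO-M1 cells per well and culture 16–30 h; add compound and lithium; incubate 30 min, 37C; add d2-IP1 tracer and Eu cryptate anti-IP1 antibody in lysis buffer; read after 10 min at room temperature.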
Starred values were filed as active, the others as inactive; [ ] = another dose, or the depositor's remark. The list is not random: actives were taken first. Their share in the collection is about 11%. Unless noted, calls follow the shape of the dose curve; as a rule, active = well fitted curve in the direction sought with a large enough effect; inconclusive = small, poorly fitted or top-dose-only effect, or another doubt; inactive = no such curve, though single readings can be large; an effect the other way counts as inactive or inconclusive. Unless noted, % is scaled to controls: 0 for no effect and ±100 for the full control effect.

What do the screens show for `COc1ccc(S(=O)(=O)N(C)CC(=O)N2CCN(Cc3ccccc3)CC2)cc1C`?
HPGD block: -15%; ALDH1A1 inh: 16µM*; IMPase cell inh: 1; NPSR antag: 2%[46.1 µM]; PNC inhibitor: inconclusive; IMPase Li cell: 35%[38.3 µM]

What do the screens show for `COc1ccc(C2C3=C(CCCC3=O)Nc3nc(SCc4ccc(C(=O)O)cc4)nn32)cc1OC` (stereo not given)?
HPGD block: inconclusive; ALDH1A1 inh: inconclusive; IMPase cell inh: inconclusive; NPSR antag: -11%[46.1 µM]; PNC inhibitor: 51; IMPase Li cell: -3%[38.3 µM]

Results for COc1cccc(C2=NOC(C(=O)N3CCc4ccccc4C3)C2)c1 (stereo not given) ?
HPGD block: -27%; ALDH1A1 inh: -3%; IMPase cell inh: 2; NPSR antag: -1%[46.1 µM]; PNC inhibitor: inconclusive; IMPase Li cell: 13%

Results for CC(=O)c1ccc(NC(=O)Nc2ccc(Cl)cc2)cc1 ?
HPGD block: -10%; ALDH1A1 inh: 6%; IMPase cell inh: 0; NPSR antag: -2%[46.1 µM]; PNC inhibitor: inconclusive; IMPase Li cell: 23%[38.3 µM]

How did C=CCOc1ccccc1/C=c1\sc2nc(=O)c(C)nn2c1=O do in these assays?
HPGD block: -27%; ALDH1A1 inh: 22µM*; NPSR antag: -5%[46.1 µM]; PNC inhibitor: 22; IMPase Li cell: -7%

Results for N#C/C(=C(/O)CCl)c1nnc2n1CCCCC2 ?
ALDH1A1 inh: inconclusive; NPSR antag: -2%; IMPase Li cell: -6%

What do the screens show for `COc1cccc(-c2cc(C(=O)O)no2)c1`?
HPGD block: 5.6µM*; ALDH1A1 inh: 0.56µM*; IMPase cell inh: -6; NPSR antag: -8%[46.1 µM]; PNC inhibitor: -1; IMPase Li cell: 14%[38.3 µM]

How did O=S(=O)(N/N=C/c1ccc(F)cc1)c1ccccc1 do in these assays?
ALDH1A1 inh: 5%; NPSR antag: 1%; IMPase Li cell: 7%

Results for O=C(CNc1ccc(Br)cc1)c1ccc(O)cc1 ?
ALDH1A1 inh: 11µM*; NPSR antag: -40%; IMPase Li cell: -4%

Results for Cc1cc(C)nc(SCC(=O)NN)n1 ?
ALDH1A1 inh: 10µM*; NPSR antag: 22%; IMPase Li cell: 17%

What do the screens show for `COc1ccc(/C=C/C(=O)NCCOc2ccccc2OC)cc1`?
HPGD block: -7%; ALDH1A1 inh: 7%; NPSR antag: 2%; PNC inhibitor: inconclusive; IMPase Li cell: -5%

Results for Cc1nc2ccccc2c2oc(C(=O)N3CCN(C(=O)c4ccco4)CC3)cc12 ?
HPGD block: -22%; ALDH1A1 inh: inconclusive; IMPase cell inh: -3; NPSR antag: -19%[46.1 µM]; PNC inhibitor: 27; IMPase Li cell: 28%[38.3 µM]

Results for NC(=O)c1c(NC(=O)COC(=O)CSc2nnc(-c3ccc(Cl)cc3)o2)sc2c1CCC2 ?
HPGD block: inconclusive; ALDH1A1 inh: -15%; IMPase cell inh: -7; NPSR antag: -13%[46.1 µM]; PNC inhibitor: 95; IMPase Li cell: 22%[38.3 µM]

How did O=C(NCCCn1ccnc1)c1ccc(N2CCCCC2)c([N+](=O)[O-])c1 do in these assays?
ALDH1A1 inh: 7.9µM*; NPSR antag: -5%; IMPase Li cell: 26%

How did COc1cc(C(=O)Oc2ccccc2/C=N/NC(=O)c2ccc(Cl)cc2Cl)cc(OC)c1OC do in these assays?
HPGD block: -11%; ALDH1A1 inh: 10%; IMPase cell inh: -3[1.84 µM]; NPSR antag: -21%[46.1 µM]; PNC inhibitor: inconclusive; IMPase Li cell: 43%[38.3 µM]

What do the screens show for `CCc1ccc2c(Cl)c(C(=O)N/N=C/c3c[nH]c4ccccc34)sc2c1`?
HPGD block: -9%; ALDH1A1 inh: 13µM*; IMPase cell inh: -2; NPSR antag: -15%[46.1 µM]; PNC inhibitor: 90; IMPase Li cell: 4%[38.3 µM]

How did O=S(=O)(NCCC1=CCCCC1)c1cccc(S(=O)(=O)N2CCOCC2)c1 do in these assays?
ALDH1A1 inh: 10µM*; IMPase cell inh: 14; NPSR antag: -6%[46.1 µM]; PNC inhibitor: 10

Results for CN(C)/C=C(/C(=O)c1ccc(Cl)cc1)n1cncn1 ?
ALDH1A1 inh: -1%; NPSR antag: 0%; IMPase Li cell: -9%
